# Measured values from PubChem BioAssay AID1159580 (chemical genetic matrix, 2015).
# Several values for one entry are separate records, joined by “and”; a condition that tells them apart may be missing. Equal values may be shown once. In all, about 5,500 compounds went through this assay and about 2,000 (36%) were called active. About 18% were inconclusive and are not listed. The list shows a part of the results. Unmarked numbers belong to inactive results. No stated cut-off is given here; in the data, active means normalized growth mostly below about 0.91 (no sharp cut-off); inconclusive means no clear call, values can overlap the other calls; inactive means mostly above about 0.92.
# Assay: chemical genetic growth profiling, strain panel (AID 1159580);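 further: tested at 20 µM; growth read once vehicle control cultures reached saturation at 30 °C; 1 = growth at the plate median or of vehicle wells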
# Conditions: S. cerevisiae deletion strains, growth OD
smiles,measurement,setting,value
C[C@H]1COc2c(N3CCN(C)CC3)c(F)cc3c(=O)c(C(=O)O)cn1c23,normalized growth,"locus YAL013W, strain DEP1, stronger effect = lower value",1
same,normalized growth,"locus YAL021C, strain ccr4, stronger effect = lower value",1.02
same,normalized growth,"locus YAL026C, strain drs2, stronger effect = lower value",1.03
same,normalized growth,"locus YAL030W, strain snc1, stronger effect = lower value",1.02
same,normalized growth,"locus YBR009C, strain hhf1, stronger effect = lower value",1.01
same,normalized growth,"locus YBR021W, strain FUR4, stronger effect = lower value",0.995
same,normalized growth,"locus YBR023C, strain chs3, stronger effect = lower value",1.02
same,normalized growth,"locus YBR171W, strain sec66, stronger effect = lower value",1.04
same,normalized growth,"locus YBR229C, strain ROT2, stronger effect = lower value",1
same,normalized growth,"locus YBR231C, strain swc5, stronger effect = lower value",1.02
same,normalized growth,"locus YBR279W, strain paf1, stronger effect = lower value",1.02
same,normalized growth,"locus YCL011C, strain gbp2, stronger effect = lower value",0.259 (active)
same,normalized growth,"locus YCL016C, strain dcc1, stronger effect = lower value",1.02
same,normalized growth,"locus YCL029C, strain bik1, stronger effect = lower value",1.02
same,normalized growth,"locus YCL061C, strain MRC1, stronger effect = lower value",1.04
same,normalized growth,"locus YCL069W, strain vba3, stronger effect = lower value",1.02
same,normalized growth,"locus YCR088W, strain abp1, stronger effect = lower value",1.02
same,normalized growth,"locus YDL005C, strain med2, stronger effect = lower value",1.04
same,normalized growth,"locus YDL035C, strain GPR1, stronger effect = lower value",1.02
same,normalized growth,"locus YDL040C, strain nat1, stronger effect = lower value",1.02
same,normalized growth,"locus YDL074C, strain BRE1, stronger effect = lower value",1.01
same,normalized growth,"locus YDL101C, strain DUN1, stronger effect = lower value",0.999
same,normalized growth,"locus YDL134C, strain PPH21, stronger effect = lower value",1.01
same,normalized growth,"locus YDL185W, strain tfp1, stronger effect = lower value",1.02
same,normalized growth,"locus YDL192W, strain arf1, stronger effect = lower value",1.02
same,normalized growth,"locus YDR001C, strain nth1, stronger effect = lower value",1.02
same,normalized growth,"locus YDR069C, strain doa4, stronger effect = lower value",1.04
same,normalized growth,"locus YDR101C, strain arx1, stronger effect = lower value",1.01
same,normalized growth,"locus YDR137W, strain rgp1, stronger effect = lower value",0.989
same,normalized growth,"locus YDR150W, strain NUM1, stronger effect = lower value",0.999
same,normalized growth,"locus YDR159W, strain sac3, stronger effect = lower value",1.03
same,normalized growth,"locus YDR162C, strain NBP2, stronger effect = lower value",0.989
same,normalized growth,"locus YDR195W, strain ref2",0.993
same,normalized growth,"locus YDR297W, strain sur2, stronger effect = lower value",1.02
same,normalized growth,"locus YDR318W, strain mcm21, stronger effect = lower value",1.02
same,normalized growth,"locus YDR334W, strain swr1, stronger effect = lower value",1.01
same,normalized growth,"locus YDR335W, strain msn5, stronger effect = lower value",1.02
same,normalized growth,"locus YDR388W, stronger effect = lower value",1.01
same,normalized growth,"locus YDR392W, strain spt3, stronger effect = lower value",1.04
same,normalized growth,"locus YDR502C, strain sam2, stronger effect = lower value",1.01
same,normalized growth,"locus YEL003W, strain gim4, stronger effect = lower value",1.01
same,normalized growth,"locus YEL037C, strain rad23, stronger effect = lower value",1.03
same,normalized growth,"locus YEL061C, strain CIN8 (second series), stronger effect = lower value",1.04
same,normalized growth,"locus YEL061C, strain CIN8, stronger effect = lower value",0.993
same,normalized growth,"locus YER015W, strain faa2, stronger effect = lower value",1.01
same,normalized growth,"locus YER016W, strain bim1, stronger effect = lower value",1.02
same,normalized growth,"locus YER110C, stronger effect = lower value",1.02
same,normalized growth,"locus YER111C, strain swi4, stronger effect = lower value",1.03
same,normalized growth,"locus YER155C, strain BEM2 (second series), stronger effect = lower value",1.03
same,normalized growth,"locus YER155C, strain BEM2, stronger effect = lower value",1.01
same,normalized growth,"locus YER167W, strain BCK2, stronger effect = lower value",1
same,normalized growth,"locus YFR010W, strain ubp6, stronger effect = lower value",1.03
same,normalized growth,"locus YGL078C, strain dbp3, stronger effect = lower value",1.02
same,normalized growth,"locus YGL086W, strain mad1, stronger effect = lower value",1.01
same,normalized growth,"locus YGL167C, strain pmr1, stronger effect = lower value",1.03
same,normalized growth,"locus YGL173C, strain kem1, stronger effect = lower value",1.01
same,normalized growth,"locus YGL227W, strain vid30, stronger effect = lower value",1.02
same,normalized growth,"locus YGL240W, strain doc1, stronger effect = lower value",1.02
same,normalized growth,"locus YGL248W, strain PDE1, stronger effect = lower value",1
same,normalized growth,"locus YGL253W, strain hxk2, stronger effect = lower value",1.01
same,normalized growth,"locus YGR078C, strain PAC10, stronger effect = lower value",0.998
same,normalized growth,"locus YGR135W, strain pre9, stronger effect = lower value",1.01
same,normalized growth,"locus YGR229C, strain SMI1, stronger effect = lower value",0.989
same,normalized growth,"locus YGR252W, strain gcn5, stronger effect = lower value",0.996
same,normalized growth,"locus YHR013C, strain ard1, stronger effect = lower value",1.02
same,normalized growth,"locus YHR027C, strain rpn1, stronger effect = lower value",1.01
same,normalized growth,"locus YHR030C, strain SLT2, stronger effect = lower value",1.01 and 0.977
same,normalized growth,"locus YHR079C, strain IRE1 (second series), stronger effect = lower value",1.01
same,normalized growth,"locus YHR079C, strain IRE1, stronger effect = lower value",0.991
same,normalized growth,"locus YHR094C, strain hxt1, stronger effect = lower value",1.01
same,normalized growth,"locus YHR129C, strain ARP1, stronger effect = lower value",1.01
same,normalized growth,"locus YHR142W, strain chs7, stronger effect = lower value",1.02
same,normalized growth,"locus YHR200W, strain rpn10, stronger effect = lower value",1.02
same,normalized growth,"locus YIL066C, strain RNR3, stronger effect = lower value",1
same,normalized growth,"locus YIL073C, strain SPO22, stronger effect = lower value",1.05
same,normalized growth,"locus YIL125W, strain kgd1, stronger effect = lower value",1.01
same,normalized growth,"locus YIR030C, strain dcg1, stronger effect = lower value",1.03
same,normalized growth,"locus YJL092W, strain hpr5, stronger effect = lower value",1.03
same,normalized growth,"locus YJL095W, strain BCK1 (second series), stronger effect = lower value",1.02
same,normalized growth,"locus YJL095W, strain BCK1, stronger effect = lower value",1.02 and 0.996
same,normalized growth,"locus YJL115W, strain asf1, stronger effect = lower value",1.04
same,normalized growth,"locus YJL129C, strain trk1, stronger effect = lower value",1.04
same,normalized growth,"locus YJL134W, strain LCB3, stronger effect = lower value",1
same,normalized growth,"locus YJL154C, strain vps35, stronger effect = lower value",1.01
same,normalized growth,"locus YJL164C, strain tpk1, stronger effect = lower value",1.01
same,normalized growth,"locus YJL166W, strain qcr8, stronger effect = lower value",1.02
same,normalized growth,"locus YJL168C, strain set2, stronger effect = lower value",1.01
same,normalized growth,"locus YJL187C, strain SWE1 (second series), stronger effect = lower value",1.01
same,normalized growth,"locus YJL187C, strain SWE1, stronger effect = lower value",1.01
same,normalized growth,"locus YJR043C, strain POL32, stronger effect = lower value",0.998
same,normalized growth,"locus YJR066W, strain TOR1, stronger effect = lower value",0.944
